Screens: PubChem, National Center for Advancing Translational Sciences (NCATS)
Shiga toxin inh = A qHTS for Small Molecule Inhibitors of Shiga Toxin; Vero cells, Shiga toxin protein synthesis inhibition reporter; inhibition, % at 38.7 µM; 9.2% of 290,000 active; in the data active means inhibition mostly above about 28%, no sharp cut-off; inactive means mostly below about 43%
Sm TGR inh = qHTS Assay for the Inhibitors of Schistosoma Mansoni Peroxiredoxins; Schistosoma mansoni thioredoxin glutathione reductase (TGR), Q962Y6; purified TGR, DTNB reduction, TNB absorbance 405 nm; Potency, µM (top dose mostly 114 µM), actives largely listed as inhibitors; 3% of 360,000 active; active means well fitted inhibition curve with a large enough effect; inconclusive means small, poorly fitted or top-dose-only effect; inactive means no such curve, though single readings can be large or run the other way; further: nearly all actives have a fitted effect of over 60% in size
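First, TGR (20 nM dispensed) and NADPH were mixed with compound. Second, a 15 min room-temperature incubation followed. Third, further NADPH and then DTNB were added to start the reaction. Finally, TNB absorbance was monitored kinetically.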
CHX counter = Cycloheximide Counterscreen for Small Molecule Inhibitors of Shiga Toxin; cell reporter, cycloheximide protein synthesis inhibition counterscreen; max response, %; 12% of 300,000 active; in the data active means max response mostly above about 13%, no sharp cut-off; inactive means mostly below about 14%; further: read at 38.3 µM for the half of the compounds with a filed dose
FMDV inh = High Throughput Screening for Foot and Mouth Disease Virus Antivirals. Potency, µM (highest dose often 57.9 µM), most hits filed as inhibitors. 1.2% of 410,000 active. FMDV antiviral cell-based qHTS; calls by dose curve; tested in HEK293T cells; further: read-out not given here; nearly all actives have a fitted effect of over 45% in size
Of the large screens only hits and unclear results are named; the others gave an inactive call. In the library only some 12% were active in any assay of this set; here they are far more common.

COc1ccc(O)c(-c2cc(-c3cccc(Br)c3)n[nH]2)c1	Shiga toxin inh 29, CHX counter 32
COc1ccc(C2CC(c3ccccc3)=NN2c2ccc(Cl)c(C(=O)O)c2)cc1 (centres undefined)	Shiga toxin inh 45, CHX counter 26
CCOC(=O)c1ccoc1CSCc1ccc(C(=O)OC)o1	Sm TGR inh 28µM
Cc1cnc(C(=O)Nc2nccs2)cn1	Shiga toxin inh 108, CHX counter 64
Cn1c(SCc2ccccc2)nnc1-c1c[nH]c2ccccc12	Shiga toxin inh 48, CHX counter 21
Oc1ccc(/C=N/NC(=S)Nc2cccnc2)c(O)c1	Shiga toxin inh 52, CHX counter 29
COc1ccc([C@H]2CC(=O)C=C(c3cc(F)ccc3F)C2)cc1OC	FMDV inh 32µM (no result: Shiga toxin inh, CHX counter)
COc1cc(C(=O)OCc2cc(=O)n3nc(C4CCCCC4)sc3n2)cc(OC)c1OC	FMDV inh inconclusive (no result: Shiga toxin inh, CHX counter)
COc1ccc(CN2CCC(N(CCc3ccccc3)Cc3ccccc3)CC2)c(OC)c1	FMDV inh 18µM
Cc1nc(NC(=O)c2cncc(Br)c2)ccc1Br	none (no result: Shiga toxin inh)
CCOC(=O)C(=CNc1ccc(-c2ccco2)c(Cl)c1)C(=O)OCC	Sm TGR inh 14.1µM
CN1CCN(C2=C(Cl)C(=O)N(c3ccc(Cl)c(Cl)c3)C2=O)CC1	Sm TGR inh inconclusive, CHX counter 23
CCOC(=O)Cn1c(=O)cc(C)c2c(C)nn(-c3cccc(F)c3)c21	none (no result: Shiga toxin inh, CHX counter)
Cc1ccc(/C=C/c2nnc(-c3cccc(C)c3)o2)cc1	none (no result: FMDV inh)
O=C(CSCc1ccco1)N1CCc2ccccc21	Shiga toxin inh 105, Sm TGR inh inconclusive, CHX counter 40
CC(=O)c1ccc(N2Cc3ccccc3/C2=N\C(=O)Nc2ccccc2)cc1	CHX counter 28
COc1ccc(C(=O)NC(=S)Nc2cccnc2)cc1OC	none (no result: Sm TGR inh)
c1ccc(-c2nccc(-c3ccc4c(c3)OCO4)n2)cc1	Shiga toxin inh 70.2, CHX counter 54.7
CCN1C(=O)C2(c3ccccc31)c1c(oc3ccc(C)cc3c1=O)C(=O)N2CCCOC(C)C (centres undefined)	none (no result: Shiga toxin inh, CHX counter)
Cc1cc(Nc2cc(Cl)ccc2C)n2nc(Cc3ccccc3)nc2n1	FMDV inh inconclusive (no result: Shiga toxin inh, CHX counter)
c1ccc(-c2nnc(NC3=NCCC3)o2)cc1	none (no result: Sm TGR inh)
CC(C)N(Cc1c(O)ccc2c(=O)c(-c3ccc(Cl)cc3)coc12)C(C)C	Sm TGR inh 40µM, CHX counter 18 (no result: Shiga toxin inh)
CN(C)/[N+]([O-])=N/Oc1cc(O/[N+]([O-])=N/N2CCCC2CO)c([N+](=O)[O-])cc1[N+](=O)[O-] (centres undefined)	none (no result: Sm TGR inh, FMDV inh)
NC(=O)c1c(/N=C/c2cccnc2)sc2c1CCCC2	Shiga toxin inh 47.2, CHX counter 25.1
CC(C)C[C@H](NC(=O)[C@H](Cc1ccccc1)NC(=O)[C@@H]1CCCN1C(=O)[C@H](CC(=O)O)NC(=O)[C@@H]1CCC(=O)N1)C(=O)N[C@@H](CCCN=C(N)N)C(=O)N[C@@H](Cc1ccccc1)C(N)=O	none (no result: Sm TGR inh, FMDV inh)
Cc1n[nH]c(C)c1S(=O)(=O)N(CC(=O)NCc1ccccc1Cl)c1ccc(C(C)C)cc1	none (no result: Shiga toxin inh, CHX counter)
CCOC(=O)N/N=C/c1cc(C)n(-c2cccc3ccccc23)c1C	none
Cc1cccc(NC(=O)c2ccc(N3CCCCC3)c([N+](=O)[O-])c2)n1	Shiga toxin inh 69, CHX counter 46
O=S1(=O)N=C(Nc2ccc(N3CCOCC3)c(Cl)c2)c2ccccc21	Shiga toxin inh 85.3, CHX counter 48.0
COC(=O)c1ccc(CS(=O)(=O)c2ccc(C)cc2)o1	Sm TGR inh 11µM
Cc1ccc(OCC(=O)N2CCN(c3nnc(-c4ccc(C)cc4)c4ccccc34)CC2)cc1	FMDV inh inconclusive
COc1ccccc1OC(C)C(=O)Nc1ccc2c(c1)OCCO2 (centres undefined)	CHX counter 19
O=C(NC1=NCCS1)c1ccc(OCC2CCCO2)cc1 (centres undefined)	Shiga toxin inh 51, CHX counter 30
CC(=O)c1ccc(OCC(=O)Nc2ccc3nc(C)sc3c2)cc1	none
COc1cc(NC(=O)C2=CC(c3ccc(F)cc3)=NS(=O)(=O)N2C)cc(OC)c1OC	none (no result: Shiga toxin inh, CHX counter)
Nc1ccc(C(=O)c2cccs2)cc1	none
Oc1ccccc1C1C=C(c2ccc3c(c2)OCO3)NC(c2cccc(F)c2)N1 (centres undefined)	Shiga toxin inh 96, CHX counter 58 (no result: Sm TGR inh, FMDV inh)
CCOc1ccccc1/C=N/NC(=O)c1ccc(Cn2cc([N+](=O)[O-])cn2)o1	FMDV inh inconclusive
Cc1ccc(C2CC(=O)Oc3c(C(C)C)ccc(C)c32)cc1 (centres undefined)	none (no result: Sm TGR inh, FMDV inh)
O=C(Nc1ccc(-c2nnc(-c3ccco3)o2)cc1)C(c1ccccc1)c1ccccc1	none
O=C(O)CCCC(=O)Nc1cccc([N+](=O)[O-])c1	none
Cn1c(SCc2nnc(-c3ccccc3)o2)nc2ccccc21	none
